Screening data: PubChem, National Center for Advancing Translational Sciences (NCATS)
VDR inh = blocks the human vitamin D receptor | VDR-SRC2-3 peptide fluorescence polarization, 2 h | actives 0.93% (n = 400,000) | Potency, µM, for inactives: max response, negative = inhibition, hits mostly inhibitors | AID 504847; further: on the % scale 0 is the no-effect control and ±100 the full control effect
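Fluorescence polarization assay measuring small-molecule disruption of VDR binding to the coregulator peptide SRC2-3. Compounds were pin-transferred (23 nl) into the reagent mix and incubated 2 h at room temperature before reading.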
GRP78 ERSR act = induces the endoplasmic reticulum stress response in human glioma cells | AID 602332 | U87-MG GRP78 promoter luciferase reporter, 16 h | Potency, µM, inactives show at the highest dose activation, actives largely listed as activators | actives 0.02% (n = 420,000); further: series mostly up to about 76 µM; % of control where 0% means no effect; nearly all actives have a fitted effect of over 35% in size
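Stably transfected U87-MG glioma cells carrying a GRP78-based luciferase sensor; 16 h compound incubation. Luminescence end-point read 10 min after Bright-Glo addition at room temperature.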
G9a inh = inhibitors of human histone lysine methyltransferase G9a. G9a H3K9 monomethylation, AlphaScreen, 2 h. AID 504332. Potency, µM (highest dose often 102 µM), without a hit: at the top dose activity, negative = inhibition, most hits filed as inhibitors. Q96KQ7. actives 8.8% (n = 350,000); further: on the % scale 0 is the no-effect control and ±100 the full control effect; nearly all actives have a fitted effect of over 75% in size
Target sequence (Q96KQ7 913-1193 limits assumed): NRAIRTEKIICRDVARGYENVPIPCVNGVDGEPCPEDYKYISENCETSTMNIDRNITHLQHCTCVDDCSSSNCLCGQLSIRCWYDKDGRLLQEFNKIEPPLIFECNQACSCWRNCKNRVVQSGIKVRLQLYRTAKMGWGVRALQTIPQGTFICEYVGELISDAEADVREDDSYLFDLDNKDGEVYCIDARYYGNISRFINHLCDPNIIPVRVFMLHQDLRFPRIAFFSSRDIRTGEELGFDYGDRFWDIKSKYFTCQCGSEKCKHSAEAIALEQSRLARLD
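Readings reflect AlphaScreen signal from monomethyl-H3K9 antibody detection. HMT at 20 nM; substrate b-H3K9 500 nM; cofactor SAM 20 uM; 2 h RT reaction; compounds tested as titrations in qHTS with 15 min preincubation.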
Sfp inh = inhibitors of Bacillus subtilis Sfp phosphopantetheinyl transferase | AID 1490 | actives 3.5% (n = 310,000) | Potency, µM, for the others: largest response in the series, negative = inhibition, actives largely listed as inhibitors | Q9F4F7 | Biochemical Sfp PPTase activity, qHTS;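 further: the enzyme is Sfp with the accession as filed and its product quenches rhodamine fluorescence; 0% = enzyme reaction without inhibitor and -100% = no enzyme wells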
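Compounds were incubated with enzyme (final 15 nM) for 15 min at room temperature before substrate addition started the reaction. Fluorescence at 525 nm excitation, 598 nm emission was recorded immediately and after 30 minutes.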
ALOX12 inh = inhibitors of human 12S-lipoxygenase ALOX12; actives 1.1% (n = 580,000); P18054; purified 12hLO, xylenol orange hydroperoxide absorbance; Potency, µM (top dose mostly 108 µM), for inactives: top-dose activity change, negative = inhibition, most hits filed as inhibitors; further: on the % scale 0 is the no-effect control and ±100 the full control effect
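Hydroperoxide product was detected by ferrous iron/xylenol orange as the 573 to 405 nm absorbance ratio. Arachidonic acid at 40 uM (final) was turned over for 30 min at room temperature by 150 nM human 12hLO, pH 7.0 Hepes buffer, after 15 min compound preincubation.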
The depositor's hits bear a star; ? = inconclusive; nt = no result shown; [ ] = remark or other dose. The full list was thinned out, with hits kept by preference. The call rests on the fitted dose curve; in most records, active means well fitted curve in the direction sought with a large enough effect; inconclusive means small, poorly fitted or top-dose-only effect, or another doubt; inactive means no such curve, though single readings can be large; an effect the other way counts as inactive or inconclusive. Potency means the concentration at half of the fitted maximal effect.

SMILES	VDR inh	GRP78 ERSR act	G9a inh	Sfp inh	ALOX12 inh
CCN(CC)CCn1c2ccccc2c2cnc(N)c(C#N)c21	-3.6%	2.9%	35.5µM*	13.7%	-18.6%
Cc1sc(-n2c(C)ccc2C)c(C#N)c1C	79.4µM*	-1.2%	7.94µM*	63.1µM*	?
CCOC(=O)C1CCCN(C(=O)Cn2sc3nc(C)cc(C)c3c2=O)C1 (centres undefined)	?	-13.2%	1.58µM*	1.78µM*	nt
N#CC1=C(N)NC(=S)C(C(N)=O)C1c1ccc(Cl)cc1Cl (centres undefined)	22.4µM*	-10.1%	?	8.91µM*	?
Oc1c(C(c2ccccn2)N2CCCCC2)cc(Cl)c2cccnc12 (centres undefined)	?	-7.3%	7.08µM*	4.8%	?
O=c1c2c(CO)c(-c3ccc(F)cc3)nn2ccn1Cc1ccccc1F	nt	nt	nt	nt	5.2%
COc1ccc(S(=O)(=O)N/N=C(/C)c2ccc(Cl)cc2)cc1	-11.4%	0.0%	-25.6%	15.9%	?
COC(=O)C1=NN(N=O)C2(CC(=O)N(c3cc(C)cc(C)c3)C2=O)C1 (centres undefined)	15.3%	-3.9%	14.1µM*	-23.3%	?
CCOC(=O)c1c(N2CCN(c3ccccc3)CC2)cc(C)nc1C	-14.2%	-4.2%	22.4µM*	-18.3%	?
Cn1c(=O)[nH]c(=O)c2c1nc(Sc1ccccc1)n2CCCc1ccccc1	nt	nt	nt	nt	6.9%
COc1ccc(CCC(=O)NCC(O)COCc2ccc(OC)cc2)cc1 (centres undefined)	nt	nt	nt	nt	15.7%
Nc1n[nH]c(N)c1N=Nc1cccc(F)c1	5.2%	4.2%	?	1.6%	-13.9%
CCCCc1nc2sc3c(SCC(=O)NCc4ccco4)ncnc3c2c2c1CCC2	-11.4%	-7.3%	22.5%[0.501 µM]	44.7µM*	?
COc1ccc(C(=O)N2CCN(c3cccc(Cl)c3)CC2)cc1	-18.4%	-1.3%	-8.5%[59 µM]	10.3%	-9.7%[57.4 µM]
Cc1ccc(-c2cc(C(=O)NC3=NCCS3)c3ccccc3n2)cc1	nt	nt	nt	nt	-33.2%
O=C1OC(c2ccccc2)Cc2cc(C(=O)N3CCN(c4ccc(F)cc4)CC3)ccc21 (centres undefined)	-3.2%	-5.3%	50.1µM*	nt	-14.8%
CC(=O)Nc1ccc(NC(=O)CSC2=NS(=O)(=O)c3cc(Cl)ccc3N2)cc1	-20.2%	-2.4%	10µM*	nt	-24.0%
COC(=O)/C(=N/Nc1ccc(C)cc1)N1CCCc2ccccc21	-23.7%	-4.1%	44.7µM*	-15.0%	?
Cc1oc(-c2ccccc2)nc1CS(=O)CC(=O)N1CCc2ccccc2C1 (centres undefined)	-19.3%	-5.0%	22.4µM*	50.1µM*	?
CCc1ccc2[nH]c(=O)c(CN(CCCN3CCOCC3)C(=O)Nc3ccc(F)cc3)cc2c1	-1.5%	-4.5%	-38.1%[2.33 µM]	-7.6%	0.3%
CCCCCCCCCCn1c2c(c(=N)c3c1CCC3)CCC2	-23.9%	-14.4%	55.0%[12.7 µM]	28.2µM*	?
COCCn1c(C)cc(C(=O)COC(=O)c2ccc([N+](=O)[O-])o2)c1C	-0.8%	1.6%	79.4µM*	4.1%	-49.2%
Cc1ccc(-n2c(O)c(/C=N/c3ncn[nH]3)c3ccccc3c2=O)cc1	-21.5%	-4.1%	15.2%[12.7 µM]	14.4%	-9.7%
Cc1ccc2c(c1)C(=O)c1ccccc1C2=O	nt	nt	nt	nt	-4.4%[176 µM]
C=CCn1c(CCNC(=O)c2cccs2)nnc1SCC(=O)c1ccc(Br)cc1	?	-3.3%	44.7µM*	1.3%	-29.6%
CC(C)c1nc2oc3c(=O)n(C)cnc3c2c2c1CCC2	nt	nt	nt	nt	1.0%
